Experimental data published in PubChem BioAssay (NCATS).
“And” between values parts separate entries of the source, which are not always exact repeats. Identical values can stand only once. Inconclusive results are not listed. Some compounds were tested as several samples or in several runs, with calls that do not always agree. The source made the active and inactive calls. Unless noted, the call rests on the fitted dose curve; in most records, active means well fitted curve in the direction sought with a large enough effect; inconclusive means small, poorly fitted or top-dose-only effect, or another doubt; inactive means no such curve, though single readings can be large; an effect the other way counts as inactive or inconclusive.

How the values were obtained:
[1] = Validation screen for small molecules that induce DNA re-replication in SW480 colon adenocarcinoma cells (AID 504364); further: 0% is about no effect
Procedure, shortened: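 Image-based qHTS: compounds were incubated with SW480 cells for 48 hr, nuclei stained with Hoechst, and per-nucleus fluorescence intensity scanned to flag cells with excess DNA content.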

[2] = molecular target: 3',5'-cyclic-AMP phosphodiesterase 4B (Homo sapiens) (UniProt Q07343); test: qHTS Assay for Inhibitors of PDE-IV (AID 607; active means well fitted activation curve with a large enough effect in the main read-out, with a control signal flat, not every such curve was filed as active; further: % of control where 0% means no effect)
Sequence of 3',5'-cyclic-AMP phosphodiesterase 4B (Homo sapiens) (Q07343 whole entry, looked up): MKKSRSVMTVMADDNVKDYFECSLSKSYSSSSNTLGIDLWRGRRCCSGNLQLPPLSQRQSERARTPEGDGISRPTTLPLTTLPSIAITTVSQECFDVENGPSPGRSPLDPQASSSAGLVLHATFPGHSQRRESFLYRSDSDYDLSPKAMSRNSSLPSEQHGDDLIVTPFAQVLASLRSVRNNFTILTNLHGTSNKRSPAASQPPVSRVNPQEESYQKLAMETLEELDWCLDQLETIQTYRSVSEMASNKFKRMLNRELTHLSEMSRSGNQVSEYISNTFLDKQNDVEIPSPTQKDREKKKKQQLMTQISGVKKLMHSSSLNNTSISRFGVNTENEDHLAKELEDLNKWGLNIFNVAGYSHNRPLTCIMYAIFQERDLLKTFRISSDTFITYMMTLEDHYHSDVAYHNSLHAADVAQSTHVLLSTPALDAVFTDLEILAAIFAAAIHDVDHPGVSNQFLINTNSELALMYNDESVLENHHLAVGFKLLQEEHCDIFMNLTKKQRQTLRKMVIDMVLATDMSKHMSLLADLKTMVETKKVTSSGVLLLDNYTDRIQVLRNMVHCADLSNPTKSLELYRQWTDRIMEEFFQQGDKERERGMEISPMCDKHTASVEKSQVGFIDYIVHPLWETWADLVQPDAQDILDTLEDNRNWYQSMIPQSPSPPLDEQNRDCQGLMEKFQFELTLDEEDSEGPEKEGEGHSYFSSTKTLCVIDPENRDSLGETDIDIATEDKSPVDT
Procedure, shortened: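 Cell-based read-out of cAMP via a modified cyclic nucleotide-gated channel and membrane potential dye (535/590 nm) in HEK293 cells expressing PDE4 endogenously. Compounds tested up to 22.9 uM final; 100 uM RO 20-1724 reference.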

[3] = molecular target: Guanine nucleotide-binding protein G(i) subunit alpha-1 (Homo sapiens) (UniProt P63096); test: qHTS Assay for Inhibitors of RGS12 GoLoco Motif Activity (Green Fluorophore) (AID 879);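 further: 0% = labeled peptide with Gαi1 and full inhibition = labeled peptide alone without protein; negative values mean loss of peptide binding seen as reduced polarization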
Procedure, shortened: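 A drop in FITC polarization marked displacement of the FITC-tagged RGS12 GoLoco peptide (10 nM) from Gαi1 (50 nM). Compounds were incubated 10 min at room temperature in Tris pH 7.5 buffer containing 150 mM NaCl, 0.1 mM GDP and 0.05% NP40; unlabeled peptide titration served as control.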

[4] = molecular target: Cytochrome P450 2C9 (Homo sapiens) (UniProt P11712); test: qHTS Assay for Inhibitors and Substrates of Cytochrome P450 2C9 (AID 883); further: potency means the concentration at half of the fitted maximal effect; nearly all actives have a fitted effect of over 60% in size
Sequence of Cytochrome P450 2C9 (Homo sapiens) (P11712 whole entry, looked up): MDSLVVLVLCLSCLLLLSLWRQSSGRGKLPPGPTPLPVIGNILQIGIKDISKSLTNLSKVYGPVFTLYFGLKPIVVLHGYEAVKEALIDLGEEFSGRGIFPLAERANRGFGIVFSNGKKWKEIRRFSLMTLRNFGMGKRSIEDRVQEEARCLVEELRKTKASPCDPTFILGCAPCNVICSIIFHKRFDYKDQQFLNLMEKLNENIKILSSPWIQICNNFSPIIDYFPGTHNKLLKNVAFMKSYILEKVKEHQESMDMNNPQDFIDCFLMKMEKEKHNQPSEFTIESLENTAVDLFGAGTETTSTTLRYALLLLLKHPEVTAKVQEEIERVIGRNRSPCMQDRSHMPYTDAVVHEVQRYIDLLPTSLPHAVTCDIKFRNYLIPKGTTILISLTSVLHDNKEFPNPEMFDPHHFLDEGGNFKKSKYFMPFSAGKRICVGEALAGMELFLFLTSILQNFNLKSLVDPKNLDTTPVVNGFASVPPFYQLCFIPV
Procedure, shortened: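 A luminogenic readout tracked human CYP2C9 (10nM) converting deoxyluciferin (100uM, at KM) in 25mM KPO4 during 60 min at 37C with regenerated NADPH. Values normalized to 57uM sulphaphenazole as complete inhibition.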

[5] = molecular target: Cytochrome P450 2D6 (Homo sapiens) (UniProt P10635); test: qHTS Assay for Inhibitors and Substrates of Cytochrome P450 2D6 (AID 891); further: nearly all actives have a fitted effect of over 60% in size; further: potency means the concentration at half of the fitted maximal effect
Sequence of Cytochrome P450 2D6 (Homo sapiens) (P10635 whole entry, looked up): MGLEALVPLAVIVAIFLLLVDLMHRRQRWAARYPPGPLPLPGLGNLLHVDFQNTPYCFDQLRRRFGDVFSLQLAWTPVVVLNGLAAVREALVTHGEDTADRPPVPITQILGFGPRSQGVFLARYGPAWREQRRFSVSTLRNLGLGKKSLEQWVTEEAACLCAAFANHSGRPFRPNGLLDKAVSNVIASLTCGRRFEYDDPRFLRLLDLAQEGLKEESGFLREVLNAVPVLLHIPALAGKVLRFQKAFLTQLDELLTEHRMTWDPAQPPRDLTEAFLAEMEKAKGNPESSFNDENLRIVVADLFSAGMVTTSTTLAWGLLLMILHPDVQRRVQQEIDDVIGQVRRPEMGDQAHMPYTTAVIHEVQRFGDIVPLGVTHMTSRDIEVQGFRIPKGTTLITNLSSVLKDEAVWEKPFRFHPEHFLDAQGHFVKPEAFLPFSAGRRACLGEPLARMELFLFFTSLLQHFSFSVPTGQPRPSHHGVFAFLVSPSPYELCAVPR
Procedure, shortened: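 Luminescent read-out of luciferin formed by 5 nM human CYP2D6 demethylating 30 uM Luciferin-ME EGE (Km level) over 60 min at room temperature after NADPH regeneration addition. Data normalized to full inhibition by 1.43 uM quinidine.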

[6] = qHTS for differential inhibitors of proliferation of Plasmodium falciparum line 7G8 (AID 1815);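 further: potency means the concentration at half of the fitted maximal effect; parasite growth measured after three days of incubation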
[7] = qHTS for differential inhibitors of proliferation of Plasmodium falciparum line HB3 (AID 1886); settings: Potency: Plasmodium falciparum HB3 proliferation inhibition;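 further: parasites grown with compound for 72 h before SYBR Green readout; plate controls were vehicle for no effect and reference inhibitor for full effect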
[8] = molecular target: Transient receptor potential cation channel subfamily V member 1 (Homo sapiens) (UniProt Q8NER1); test: HTS Assay for Compounds that Act as Enhancers of the Vanilloid Receptor 1 (AID 488979); further: 0% is about no effect
Procedure, shortened: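 TRPV1-expressing cells loaded with Fluo-8 calcium dye; compounds added and calcium influx read kinetically for 3 min (agonist phase), then capsaicin at EC20 added and read 2 min more for enhancement. Fluorescence ex 480/em 520 nm.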

[9] = molecular target: Thyrotropin receptor (Homo sapiens) (UniProt P16473); test: qHTS Assay for Antagonists of the Thyroid Stimulating Hormone Receptor (AID 488980); further: series mostly up to about 58 µM; 0% is about no effect
Sequence of Thyrotropin receptor (Homo sapiens) (P16473 whole entry, looked up): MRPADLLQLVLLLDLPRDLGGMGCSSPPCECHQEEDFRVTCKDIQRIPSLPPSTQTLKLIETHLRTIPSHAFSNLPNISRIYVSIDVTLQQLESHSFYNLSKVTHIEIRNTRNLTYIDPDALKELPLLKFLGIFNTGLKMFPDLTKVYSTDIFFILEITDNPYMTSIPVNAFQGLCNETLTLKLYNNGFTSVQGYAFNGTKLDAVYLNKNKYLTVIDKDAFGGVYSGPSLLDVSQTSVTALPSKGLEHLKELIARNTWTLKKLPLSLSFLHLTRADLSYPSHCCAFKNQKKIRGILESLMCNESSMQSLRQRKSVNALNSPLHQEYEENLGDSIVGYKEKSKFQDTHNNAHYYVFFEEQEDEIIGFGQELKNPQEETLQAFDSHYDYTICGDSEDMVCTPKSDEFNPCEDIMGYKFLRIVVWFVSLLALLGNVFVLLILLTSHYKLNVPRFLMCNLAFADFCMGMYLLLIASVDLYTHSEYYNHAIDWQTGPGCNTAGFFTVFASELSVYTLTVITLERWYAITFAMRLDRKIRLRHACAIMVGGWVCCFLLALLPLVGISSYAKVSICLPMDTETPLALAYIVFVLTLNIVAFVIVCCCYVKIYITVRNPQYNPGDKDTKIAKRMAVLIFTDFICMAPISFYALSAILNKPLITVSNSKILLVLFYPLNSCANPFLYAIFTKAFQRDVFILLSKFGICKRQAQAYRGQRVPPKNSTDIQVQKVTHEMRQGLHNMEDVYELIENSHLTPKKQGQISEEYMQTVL
Procedure, shortened: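 Inhibition of cAMP raised by EC80 TSH (4 nM final) was read by HTRF, with lysate cAMP competing against cAMP-d2 for cryptate antibody after 30 min at room temperature. The cells were transfected HEK293 held in phosphodiesterase inhibitor RO 20-1724 at 70 uM.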

[10] = molecular target: Thyrotropin-releasing hormone receptor (Homo sapiens) (UniProt P34981); test: qHTS for Small Molecule Agonists and Allosteric Enhancers of Human TRH Receptor: Validation Screen for Agonists (AID 493127;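 active means calcium activation more than 3 SD above the typical response in the agonist read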;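 further: intracellular calcium rise by fluo-8 fluorescence before TRH EC20 addition; 0% is about no effect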); settings: TRH receptor agonist cell assay; at 2 µM; stronger effect = higher value
Sequence of Thyrotropin-releasing hormone receptor (Homo sapiens) (P34981 whole entry, looked up): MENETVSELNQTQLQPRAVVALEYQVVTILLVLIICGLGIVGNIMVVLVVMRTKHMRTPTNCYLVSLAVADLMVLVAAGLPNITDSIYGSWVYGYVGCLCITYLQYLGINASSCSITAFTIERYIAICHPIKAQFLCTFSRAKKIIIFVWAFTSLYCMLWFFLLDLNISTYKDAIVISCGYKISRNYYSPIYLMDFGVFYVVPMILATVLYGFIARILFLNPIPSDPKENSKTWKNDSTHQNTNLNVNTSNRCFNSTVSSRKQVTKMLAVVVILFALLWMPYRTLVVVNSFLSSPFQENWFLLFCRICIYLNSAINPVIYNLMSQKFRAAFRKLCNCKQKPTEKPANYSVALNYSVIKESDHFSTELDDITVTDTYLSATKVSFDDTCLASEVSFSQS
Procedure, shortened: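 Compounds are added by online pintool to dye-loaded TRHR cells while fluorescence is recorded every second. A rise in calcium signal during the agonist read marks activation; a later 10 nM TRH addition (EC20) serves the separate enhancer mode.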

[11] = molecular target: Androgen receptor (Homo sapiens) (UniProt P10275); test: qHTS assay for small molecule agonists of androgen receptor signaling (AID 588515; active means well fitted curve in the direction sought with a large enough effect in the signal ratio, with a control signal flat; the % refers to the signal ratio; further: on the % scale 0 is the no-effect control and ±100 the full control effect); settings: AR-UAS-bla HEK293, beta-lactamase ratio, agonist 16 h; stronger effect = higher value
Sequence of Androgen receptor (Homo sapiens) (P10275 whole entry, looked up): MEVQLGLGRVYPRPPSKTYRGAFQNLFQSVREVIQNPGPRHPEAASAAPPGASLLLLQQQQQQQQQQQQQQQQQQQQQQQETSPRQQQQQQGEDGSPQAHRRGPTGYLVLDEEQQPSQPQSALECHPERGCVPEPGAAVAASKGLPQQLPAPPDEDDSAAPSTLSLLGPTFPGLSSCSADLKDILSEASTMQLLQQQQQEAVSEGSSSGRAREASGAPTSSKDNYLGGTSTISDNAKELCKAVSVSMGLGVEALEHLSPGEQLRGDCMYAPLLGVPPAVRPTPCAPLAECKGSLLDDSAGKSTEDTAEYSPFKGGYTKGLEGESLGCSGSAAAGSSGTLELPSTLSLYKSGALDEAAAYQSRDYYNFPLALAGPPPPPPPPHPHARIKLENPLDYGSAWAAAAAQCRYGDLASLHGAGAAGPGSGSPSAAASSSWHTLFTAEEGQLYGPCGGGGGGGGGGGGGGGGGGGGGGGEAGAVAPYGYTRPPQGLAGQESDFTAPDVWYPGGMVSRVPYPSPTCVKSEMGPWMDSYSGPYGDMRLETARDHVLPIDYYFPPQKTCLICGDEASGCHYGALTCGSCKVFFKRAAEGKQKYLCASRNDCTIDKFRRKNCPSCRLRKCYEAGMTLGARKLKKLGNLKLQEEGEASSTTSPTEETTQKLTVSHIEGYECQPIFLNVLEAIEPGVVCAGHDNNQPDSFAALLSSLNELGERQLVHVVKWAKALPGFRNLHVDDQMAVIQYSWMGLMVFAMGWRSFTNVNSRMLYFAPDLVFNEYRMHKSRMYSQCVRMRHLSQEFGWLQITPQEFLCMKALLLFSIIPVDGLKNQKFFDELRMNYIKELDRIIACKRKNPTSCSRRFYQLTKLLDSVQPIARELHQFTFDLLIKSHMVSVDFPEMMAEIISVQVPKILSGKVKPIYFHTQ
Procedure, shortened: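 Stimulation of an AR-responsive β-lactamase reporter in GripTite HEK293 cells was measured after 16 h compound exposure at 37 °C, via CCF4 fluorescence after 2 h RT. EC50 from Hill fits, normalized to R1881 at 30 nM.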

[12] = molecular target: Thyroid hormone receptor beta (Homo sapiens) (UniProt P10828); test: qHTS assay for small molecule agonists of thyroid hormone receptor beta signaling (AID 588545; calls by dose curve;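 further: 0% = DMSO only and 100% = 10 nM T3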)
Sequence of Thyroid hormone receptor beta (Homo sapiens) (P10828 whole entry, looked up): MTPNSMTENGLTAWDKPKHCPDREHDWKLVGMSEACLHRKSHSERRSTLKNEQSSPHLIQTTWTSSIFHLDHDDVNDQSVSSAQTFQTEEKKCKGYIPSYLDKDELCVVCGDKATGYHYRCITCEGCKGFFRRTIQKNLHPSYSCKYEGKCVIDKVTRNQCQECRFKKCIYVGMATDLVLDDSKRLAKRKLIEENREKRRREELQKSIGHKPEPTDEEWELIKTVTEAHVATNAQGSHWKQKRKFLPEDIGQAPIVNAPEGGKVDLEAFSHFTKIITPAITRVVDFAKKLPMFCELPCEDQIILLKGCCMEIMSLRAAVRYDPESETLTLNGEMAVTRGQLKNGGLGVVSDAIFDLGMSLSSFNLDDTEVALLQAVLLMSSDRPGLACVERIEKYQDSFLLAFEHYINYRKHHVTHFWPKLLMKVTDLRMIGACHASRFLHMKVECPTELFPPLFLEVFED
Procedure, shortened: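 Beta-lactamase reporter activity under TR response element control is measured in HEK 293 cells after 18 hrs compound exposure. Signal is ratiometric CCF4 fluorescence, 460/530 nm.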

[13] = qHTS assay for small molecule activators of the nuclear factor-kappa B (NF-kB) signaling pathway (AID 651749; active means well fitted activation curve with a large enough effect in the signal ratio; the % refers to the signal ratio; further: series mostly up to about 77 µM; % of control where 0% means no effect); settings: NF-kB-bla ME-180 cells, beta-lactamase FRET ratio, 16 h; stronger effect = higher value
Procedure, shortened: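 Human ME-180 cervical cells with an NF-kB-bla construct; compounds added via 23 nL pin transfer, DMSO as vehicle; incubation 16 hr. Reporter activity measured by FRET disruption.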

[14] = qHTS assay for environmental chemicals that activate the Aryl hydrocarbon Receptor (AhR) signaling pathway (AID 651777); settings: 1A2-DRE human hepatoma cells, luciferase, 24 h; activation: stronger effect = higher value; further: % of control where 0% means no effect; nearly all actives have a fitted effect of over 15% in size
Procedure, shortened: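 Concentration–response screening used 1,200 1A2-DRE cells per well, 24 hr compound exposure (37 C, 5% CO2), and One-Glo luminescence as the AhR-driven CYP1A2 reporter signal.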

[15] = qHTS assay for small molecule agonists of the antioxidant response element (ARE) signaling pathway measured by Nrf2-dependant transcriptional activity (AID 720636; active means well fitted curve in the direction sought with a large enough effect in the repeat runs; an effect the other way counts as inactive or inconclusive;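 further: HepG2 cells with an ARE-driven luciferase reporter; % of control where 0% means no effect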)
Procedure, shortened: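 Attachment 6 hr at 37 C, then compound versus DMSO vehicle for 16 hr in ARE-luc HepG2 cells (1% dialyzed FBS); luminescence recorded 30 min after ONE-Glo addition at room temperature.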

[16] = qHTS assay for small molecule agonists of the antioxidant response element (ARE) signaling pathway measured by Nrf2-dependant transcriptional activity - cell viability counter screen (AID 720653; active means well fitted curve in the direction sought with a large enough effect in the repeat runs; an effect the other way counts as inactive or inconclusive; further: on the % scale 0 is the no-effect control and ±100 the full control effect); settings: ARE-bla HepG2 viability, CellTiter-Glo ATP luminescence, 16 h; stronger effect = lower value
Procedure, shortened: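 ARE-bla HepG2 cells (2,000/well) rested 5 hrs at 37C/5% CO2, then exposed to compounds in DMSO for 16 hrs. Viability was read in the same wells as intracellular ATP by luminescence, 30 min at room temperature after reagent addition.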

[17] = qHTS assay for cell viability of HEK293 cells (AID 743288); settings: ATP luminescence (CellTiter-Glo), 18 h, stronger effect = lower value; further: on the % scale 0 is the no-effect control and ±100 the full control effect; nearly all actives have a fitted effect of over 50% in size
Procedure, shortened: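 Readout is luciferase-coupled ATP content (CellTiter-Glo luminescence, 30 min room temperature) as a measure of metabolically competent cells. Parental HEK293 cells were plated 5 h or more before compound addition, then treated 18 h at 37 C.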

[18] = qHTS assay for cell viability of the p53RE-bla HCT-116 cell line (AID 743292); further: potency means the concentration at half of the fitted maximal effect; nearly all actives have a fitted effect of over 55% in size
Procedure, shortened: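 Compound-exposed HCT-116 (p53RE-bla) cells, 4,000 per well, were kept 16 h at 37 C following a 5 h preincubation. Cell number was estimated from total ATP by CellTiter-Glo luminescence read after 30 min at room temperature.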

[19] = Primary qHTS for small molecule stabilizers of the endoplasmic reticulum resident proteome: Secreted ER Calcium Modulated Protein (SERCaMP) assay (AID 1508630); further: on the % scale 0 is the no-effect control and ±100 the full control effect
Procedure, shortened: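 The SH-SY5Y reporter protocol was run at 3 concentrations up to 38.3 uM (primary) or 11 concentrations (follow-up): 16 h compound, 100 nM thapsigargin for 4 h, then extracellular luciferase luminescence.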

[20] = molecular target: Nuclear receptor subfamily 1 group I member 2 (Rattus norvegicus) (UniProt Q9R1A7); test: qHTS assay for small molecule activators of the rat pregnane X receptor (rPXR) signaling pathway (AID 651751; call rule not given here; further: 0% is about no effect); settings: rPXR reporter cells, luciferase (One-Glo), 24 h
Sequence of Nuclear receptor subfamily 1 group I member 2 (Rattus norvegicus) (Q9R1A7 whole entry, looked up): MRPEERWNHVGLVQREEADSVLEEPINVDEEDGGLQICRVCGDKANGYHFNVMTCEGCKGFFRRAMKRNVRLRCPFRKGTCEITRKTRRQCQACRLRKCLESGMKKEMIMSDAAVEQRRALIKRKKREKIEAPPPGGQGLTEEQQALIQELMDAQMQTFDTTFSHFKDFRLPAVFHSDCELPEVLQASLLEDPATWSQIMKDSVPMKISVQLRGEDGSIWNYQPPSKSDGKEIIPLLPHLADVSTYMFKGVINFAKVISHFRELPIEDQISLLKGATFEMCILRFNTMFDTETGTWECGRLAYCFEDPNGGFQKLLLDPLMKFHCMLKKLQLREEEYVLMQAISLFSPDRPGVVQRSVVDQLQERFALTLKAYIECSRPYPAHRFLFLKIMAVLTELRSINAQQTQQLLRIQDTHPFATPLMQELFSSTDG

C[C@H]1CC2[C@@H]3CCC4=CC(=O)C=C[C@]4(C)[C@@]3(F)[C@@H](O)C[C@]2(C)[C@@]1(O)C(=O)CO (stereo not given in full)
inactive: outcome [1]

CN(CCOc1ccc(C[C@H](Nc2ccccc2C(=O)c2ccccc2)C(=O)O)cc1)c1ccccn1
inactive: Potency [2] | outcome [3] | Potency [7] | outcome [8] | outcome [9] | activation [10] 2.06% | activation [11] -13.2% | outcome [12] | activation [13] 1.83% | activation [14] 3.94% | outcome [15] | max response [16] 2.06% | max response [17] -5.97% | Potency [19] | max response [20] 1.12%
inactive and 31.6 nM (active): Potency [5]
active: Potency [4] 10 µM | Potency [6] 8.91 µM | Potency [18] 50.1 µM
